This is part of a sample that, as a whole, favours compounds with a hit. Of some 83,000 tested, about 20% had one in any assay.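 Activity criterion: percent growth below 10, measured after cells in 96-well plates were exposed to a single compound concentration for 48 hours.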 Values without a mark were called inactive. Calls of active or inactive are those of the source.

Holding throughout (assay): NCI-60 one-dose screen, 48 h (100 = growth as untreated, 0 = no growth, -100 = all killed)
Assay [1] has as its system T-47D breast. The following applies: 10 µM.
Assay [2] concerns BT-549 breast. The following applies: 10 µM unless noted.
For assay [3], the system named is SW-620 colon. The following applies: 10 µM unless noted.
Assay [4] has as its system MCF7 breast. The following applies: 10 µM unless noted.
For assay [5], the system named is HCT-116 colon. As to conditions: 10 µM unless noted.
For assay [6], the system named is HCC-2998 colon. The following applies: 10 µM unless noted.
In assay [7] the test system is KM12 colon. The following applies: 10 µM unless noted.
Assay [8] deals with MDA-MB-435 melanoma. As to conditions: 10 µM unless noted.

In the case of `COc1ccc(C2OCC(C)(C)CO2)cc1OC`, the growth in assay [1] is 97.3%; in assay [2] it was 109%; in assay [3], 106%; in assay [4], 104%; in assay [5], 109%; in assay [6], 102%. In assay [7], the growth is 112%.

Take `CC[Si](CC)(CC)OC1[C@@H](O[Si](CC)(CC)CC)[C@@H](CNC(=O)NC)O[C@H]1n1cnc2c(NC(=O)Nc3ccccc3)ncnc21` (some centres not stated): the growth is 89.8% in assay [1]; 104% in assay [2]; 65.5% in assay [8]; 71.6% in assay [3]; 61.6% in assay [4]; 96.5% in assay [6]. Further, in assay [7], the growth was 60.8%.

`O=C(NCc1ccc(F)cc1)C1CN(c2ccc(Cl)cc2)N(c2ccc(Cl)cc2)C1=O` (configuration not stated): the growth in assay [1] was 49.9%; in assay [2] it was 61.2%; in assay [8], -21.8% (active); in assay [3], 36.7%; in assay [4] it was 29.6%; in assay [6], 84.6%. For the same compound, the growth in assay [7] is 33.2%.

For the compound `C(=C\c1ccccc1)/CN1CCN(C(c2ccccc2)c2ccccc2)CC1`, the growth in assay [1] was 79.7%; in assay [2], 92.2%; in assay [3] it was 90.3%; in assay [4], 92.4%; in assay [5], 95.8%; in assay [6], 100%. In addition, the growth in assay [7] was 104%.

Regarding `CCN(CC)CCCNc1ccc(C)c2sc3ccccc3c(=O)c12`, the growth in assay [1] was 43.7%; in assay [2] it was 76.5%; in assay [8], -85.7% (active); in assay [4], -67.1% (active); in assay [5], 17.5%; in assay [6] it was -49.2% (active). In addition, the growth in assay [7] is 33.2%.

In the case of `O=C(Nc1ccccc1)Oc1cccc2cccnc12`, the growth in assay [1] is 31.5%; in assay [2], 102%; in assay [8], 97%; in assay [3], 48.2%; in assay [5], 1.27% (active); in assay [7], 108%.

`Cc1cc(O)cc2c1[C@H]1CC[C@]3(C)[C@@H](O)CC[C@H]3[C@@H]1C=C2`: the growth in assay [1] was 96.5%; in assay [2] it was 100%; in assay [8], 7.81% (active); in assay [3], 72%; in assay [4] it was 109%; in assay [6], 48.4%. In addition, the growth in assay [7] was 102%.

Turning to `Cc1ccc2nc(NC(=O)CSC(=S)N3CCN(C)CC3)sc2c1`, the growth in assay [1] is 105%; in assay [2] it was 97.4%; in assay [8], 101%; in assay [3], 106%; in assay [5], 97.2%; in assay [7] it was 111%.

As for `C[C@@H](Oc1cc(-c2cnn(C3CC4(CCCNC4)C3)c2)cnc1N)c1c(Cl)ccc(F)c1Cl` (some centres not stated), the growth in assay [1] was 20.4%; in assay [2], 73.4%; in assay [8], 12.6%; in assay [3], -4.07% (active); in assay [5], -11.8% (active); in assay [6] it was 15.3%.

For `COC(=O)c1cc(-c2ccc(C)cc2)n(C(=O)CSc2nc3sc(C(N)=O)c(C)c3c(=O)n2Cc2ccccc2)n1`, the growth in assay [1] was 95.1%; in assay [2] it was 96.1%; in assay [8], 104%; in assay [3], 105%; in assay [5], 92%; in assay [6], 108%. In addition, the growth in assay [7] is 100%.

For the compound `O=C1CCC(N2C(=O)c3cccc(NCCOCCOCCNC(=O)c4cc5c(o4)C(=O)c4ccccc4C5=O)c3C2=O)C(=O)N1` (configuration not stated), the growth is 4.87% (active) in assay [1]; -89.3% (active) in assay [2]; -92.1% (active) in assay [8]; -19.3% (active) in assay [3]; -16.1% (active) in assay [5]; -61.7% (active) in assay [6]. Further, the growth in assay [7] was -8.32% (active).

On to `COc1cc(-c2nc(Nc3nc4ccccc4[nH]3)nc(N)c2C#N)cc(OC)c1OC`, for which the growth was 57.8% in assay [1]; 71.3% in assay [2]; 14.5% in assay [8]; 43.3% in assay [5]; 81.2% in assay [6]; 36.6% in assay [7].

`c1ccc2c(c1)oc1cc3c(cc12)nnc1cccn13`: the growth was 85.4% in assay [1]; 97.9% in assay [2]; 105% in assay [8]; 108% in assay [3]; 100% in assay [5]; 110% in assay [6]. The growth in assay [7] is 99.8%.

For `COc1ccc(/C=C2\CN(Cc3cn(CCCNc4ccnc5cc(Cl)ccc45)nn3)C/C(=C\c3ccc(OC)cc3)C2=O)cc1`, the growth in assay [1] was 102%; in assay [2], 44.3%; in assay [8], 60.2%; in assay [3] it was 46.4%; in assay [4], 43.5%; in assay [6], 95.1%. Also, in assay [7], the growth was 45.4%.

Consider `O=C1c2cc(S(=O)(=O)O)ccc2C(=O)c2c1cccc2[N+](=O)[O-]`, for which the growth was 103% in assay [1]; 98.3% in assay [2]; 105% in assay [8]; 110% in assay [3]; 106% in assay [5]; 110% in assay [6]. Moreover, the growth in assay [7] is 104%.

On to `CCOC(=O)c1c(Cl)c2c(n1Cc1ccc(OC)cc1)-c1oncc1CCC2`, for which the growth is 83.6% in assay [1]; 70.4% in assay [2]; 101% in assay [8]; 71.1% in assay [3]; 82.3% in assay [4]; 66.9% in assay [6]. Moreover, in assay [7], the growth was 96.8%.

In the case of `CC(=O)Nc1ccccc1-c1n[nH]c(=O)[nH]c1=O`, the growth in assay [1] was 97.5%; in assay [2], 112%; in assay [8] it was 97.9%; in assay [3], 96.4%; in assay [5], 104%; in assay [6], 116%. The growth in assay [7] was 105%.

As for `COC1(OC)C2(Cl)C=C(c3ccccc3)C1(Cl)C(Cl)=C2Cl` (configuration not stated), the growth in assay [2] was 88.2%; in assay [8], 95.7%; in assay [3] it was 115%; in assay [4], 99.2%; in assay [5], 79.3%; in assay [6], 99.8%. Further, the growth in assay [7] was 109%.

These data come from PubChem BioAssay (NCI).
